The other results are listed elsewhere or left out. Records with an inconclusive call do not appear. Active and inactive are the calls of the source. Calls come from the whole dose curve; as a rule, active = well fitted curve in the direction sought with a large enough effect; inconclusive = small, poorly fitted or top-dose-only effect, or another doubt; inactive = no such curve, though single readings can be large or run the other way.

This test can be described thus: Inhibitors of DNA Polymerase Beta: Hit Validation in HIV-RT Assay. The note with it: HIV-1 RT polymerase activity, counter-screen; series mostly up to 57.1 µM. From the text:
The base excision repair system in human cells is a target for therapeutic modulation of the response to irradiation treatment and DNA-damaging drugs. A key enzyme in this system is the bi-functional DNA polymerase known as DNA polymerase beta (pol b). […] Using an integrated approach involving discovery of small molecule probes for pol b via qHTS and validation by crystallography and kinetics along with cell-based validation experiments, we will test the hypothesis that base excision repair can be strategically modulated in human cells by targeting pol b. Thus, we anticipate the pol b-specific probes emerging from this research will serve as starting points in the development of clinical agents for use in down regulation of DNA base excision repair during therapeutic interventions against cancer.
After the completion of the qHTS against the Molecular Libraries Small Molecular Repository (MLSMR), cherry picked compounds were confirmed in the primary qHTS pol beta assay and further characterized in several follow-up assays. To avoid compound promiscuity, we selected a completely unrelated viral polymerase to polymerase beta, HIV reverse transcriptase(RT) as a counter screen. There are distinct differences between the two polymerases, such as source of host and HIV RT is responsible for transcribing the virus' single stranded RNA into double-stranded DNA after entry into its host cell. […] To us, a favorable outcome in this assay is inactivity.
NIH Chemical Genomics Center [NCGC]
NIH Molecular Libraries Probe Centers Network [MLPCN]
Assay Submitter (PI): Samuel Wilson, National Institute of Environmental Health Sciences (NIEHS), NIH
A stepwise description of the 1536-well assay is shown in next Table. Three microliters of reagents (buffer in column 3 and 4 as negative control and 10 nM Pol beta in columns 1, 2, and 5-48) was dispensed into 1,536-well black solid-bottomed plate. Compounds (23 nL) were transferred via Kalypsys pin tool equipped with 1536-pin array (10 nL slotted pins, V&P Scientific, San Diego, CA). The plates were incubated for 15 min at room temperature, and 1 uL substrate (50 nM final concentration) were added to start the reaction and immediately read at 0 min read on Viewlux reader. The plate were further incubated for 10 min at room temperature, and then read on Viewlux again. Throughout the screen, reagent bottle and all liquid lines were chilled and made light-tight to minimize reagent degradation. All screening operations were performed on a fully integrated robotic system (Kalypsys, San Diego, CA) containing one RX-130 and two RX-90 anthropomorphic robotic arms (Staubli, Duncan, SC). Library plates were screened starting from the lowest and proceeding to the highest concentration, and a double-dipping step of the highest concentration was required to access higher concentrations of compounds. Vehicle-only plates, with DMSO being pin-transferred to the entire column 5-48 compound area, were inserted uniformly at the beginning and the end of each library in order to monitor for and record any shifts in the background, which can be affected by reagent dispensers or loss in enzyme activity overtime. Screening data were corrected, normalized, and concentration-effect relationships were derived by using publicly-available curve fitting algorithms developed in-house (http://ncgc.nih.gov/pub/openhts). A four parameter Hill equation was fitted to the concentration-response data by minimizing the residual error between the modeled and observed responses.
(The purpose of a counterscreen is to sort out artefacts and off-target activity.)
For the molecule `Cc1ccc(C(=O)Oc2coc(CSc3nnc(NC(=O)c4cccs4)s3)cc2=O)cc1C`, the call was inactive.

Turning to `O=C(Nc1ccc(S(=O)(=O)Nc2nccs2)cc1)c1cc(-c2ccncc2)nc2ccccc12`, the call was inactive.

Consider `COc1ccc(Cc2nnc(NC(=O)Cc3cccs3)s2)cc1`, for which the result was inactive. Consider `COc1cc([C@H](Cc2ccccc2)NC(C)=O)oc(=O)c1`, for which the result was inactive.

In the case of `Cc1c(CCC(=O)O)c(=O)oc2c(C)c(OCc3ccccc3Cl)ccc12`, the molecule was called inactive.

Take `O=C(c1cc2c(s1)CCC2)N1CCN(c2ccccc2)CC1`: the result was inactive.

For the molecule `Cc1ccc2nc(-c3ccncc3)cc(C(=O)Nc3ccc(OC(F)F)cc3)c2c1`, the call was inactive.

The values above are taken from PubChem BioAssay AID540301 (National Center for Advancing Translational Sciences (NCATS), 2011).
